The values that follow come from PubChem BioAssay AID1259416 (Broad Institute, 2018).

The structures appear in SMILES notation. “And” between values parts separate entries of the source, which are not always exact repeats. Equal entries are not always repeated. The whole screen tested about 69,000 compounds, of which about 2,600 (3.8%) were called active. No stated cut-off is given here; in the data, active means activity change below about -70% (passing the limit was not always enough); inconclusive means no clear call, values can overlap the other calls. Shown is part of a subset that was picked to be rich in actives. Where a structure was tested more than once in an assay, its records may differ in their call.

This assay is described as follows: T. gondii growth inhibition with IFN-gamma, primary screen, cell-based (AID 1259416).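 Further: host cells are HeLa cells infected with Toxoplasma gondii.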 The note with it: Toxoplasma gondii growth in IFN-gamma-treated host cells; stronger effect = lower value; concentration not given here.
As for `O=C1CCCN1CC1CN(c2ncc(F)cn2)Cc2nccn2C1` (centres undefined), the activity change, negative = inhibition was 4.1% (inactive).

`Cc1ccc(-c2ccccc2[C@H]2[C@@H](C#N)N(c3ncc(-c4ccccc4)s3)[C@@H]2CO)cc1`: the activity change, negative = inhibition was -77.5% (active).

Turning to `COc1ccccc1C(=O)NCCc1csc(-c2ccc(Cl)cc2)n1`, the activity change, negative = inhibition is -74% (active).

On to `C=CCN(Cc1ccc(C)s1)C(=O)c1ccc(-c2nnn(C)n2)cc1`, for which the activity change, negative = inhibition is -2.73% (inactive).

Turning to `Cc1nc2c(c(=O)[nH]1)CCN(C(=O)c1c(-c3ccccc3Cl)noc1C)C2`, the activity change, negative = inhibition was 11.4% (inactive).

Take `CNC(=O)c1ccccc1Nc1nc(Nc2ccc(N3CCOCC3)cc2OC)ncc1Cl`: the activity change, negative = inhibition was -72.7% (active).

Consider `COCC(=O)Nc1ccc(-c2nc(Cn3nc(C)cc3C)c(C)o2)cc1`, for which the activity change, negative = inhibition is -41.3% (inactive).

Take `COCCNC(=O)C[C@@H]1CC[C@H]2[C@H](COc3ccc(NS(=O)(=O)c4ccc(Cl)cc4)cc3C(=O)N2C)O1`: the activity change, negative = inhibition is -37.6% (inactive).

Regarding `CCOC(=O)c1c(C(F)(F)F)cc(-c2ccccc2)nc1C`, the activity change, negative = inhibition is 12.4% (inactive).

Take `CN1CC[C@H](c2c(O)cc(O)c3c(=O)cc(-c4ccccc4Cl)oc23)[C@H](O)C1`: the activity change, negative = inhibition was -76.7% (active).

For the molecule `COCC12CCCOC1CCN(S(=O)(=O)C1CC1)C2` (centres undefined), the activity change, negative = inhibition is 5.49% (inactive).

Regarding `COc1cccc(-c2nc3c(s2)CN(C(=O)Nc2ccc(C)c(F)c2)CC3)c1`, the activity change, negative = inhibition was -89.9% (active).

As for `Cc1cccc2[nH]nc(-c3cc(NCCN(C)C)nc4[nH]ccc34)c12`, the activity change, negative = inhibition is -0.259% (inactive).

On to `O=S(=O)(CCSCc1ccc(Cl)cc1)CCSCc1ccc(Cl)cc1`, for which the activity change, negative = inhibition was -10% (inactive).

Regarding `COc1ccc(-n2c(=O)c(C(=O)Nc3ccccc3C)c(O)c3cccnc32)cc1`, the activity change, negative = inhibition was 33.1% (inactive).

Consider `Cc1ccc(S(=O)(=O)Nc2cccc3c2O[C@H](CN(C)C(=O)Nc2ccc(C(F)(F)F)cc2)[C@@H](C)CN([C@@H](C)CO)C3=O)cc1`, for which the activity change, negative = inhibition is 16.3% (inactive).

Regarding `O=C(c1cc(COc2c(F)cccc2F)on1)N1CCCC1c1ccco1` (centres undefined), the activity change, negative = inhibition was 1.77% (inactive).

Consider `COc1ccc(Cl)cc1S(=O)(=O)N1CCC(c2nc(C(=O)N(C)C)c(C)o2)CC1`, for which the activity change, negative = inhibition is -56% (inactive).

As to `CCS(=O)(=O)N1CCC2(CC1)Nc1ccc(C)c(C)c1-n1cccc12`, the activity change, negative = inhibition was 28% (inactive).

As for `CCSCCN(C(=O)c1nnc2nc(C)cc(C)n12)C1CCCCC1`, the activity change, negative = inhibition was -3.21% (inactive).

Turning to `COc1cc(CN(C)Cc2ncccc2C)cc(OC)c1`, the activity change, negative = inhibition is -4.74% (inactive).

On to `O=C1CCCCC(=O)c2ccccc2N1`, for which the activity change, negative = inhibition is -17.8% (inactive).

For `CCCc1nc(C)c(CNC(=O)C2CCOC2)s1` (centres undefined), the activity change, negative = inhibition was -2.34% (inactive).

For `CC(C)NS(=O)(=O)c1ccc(OCC(=O)N2CCCCCC2)cc1`, the activity change, negative = inhibition was 1.18% (inactive).

With `Cc1cc(C(=O)N2CCCC(N(C)C)CC2)sc1C` (centres undefined), the activity change, negative = inhibition is 8.26% (inactive).

As to `C[C@H]1CN([C@@H](C)CO)C(=O)CCCn2cc(nn2)CO[C@@H]1CN(C)S(=O)(=O)c1cccc(C#N)c1`, the activity change, negative = inhibition is 24.6% (inactive).

As for `Cc1cc(N2CCC(C(=O)Nc3nnc(-c4cccnc4)s3)CC2)n2ncnc2n1`, the activity change, negative = inhibition was -5.63% (inactive).

Turning to `COCCN1C(=O)CCc2cc(NC(=O)CC(C)(C)C)ccc21`, the activity change, negative = inhibition was 3.59% (inactive).

In the case of `CCn1c(=O)c(-c2nc(-c3ccc(F)c(Cl)c3)no2)c(O)c2ccccc21`, the activity change, negative = inhibition was -48.5% (inactive).

With `COc1ccc(-c2nc(C)c(CCNS(=O)(=O)c3ccccc3)s2)cc1OC`, the activity change, negative = inhibition is 132% (inactive).

For the molecule `Cc1ncc(C(=O)NCCCn2ccc3ccccc32)c(C)n1`, the activity change, negative = inhibition was 2.92% (inactive).

Take `COc1ccccc1C(=O)Nc1ccc(N2CCN(C)CC2)cc1`: the activity change, negative = inhibition is -6.5% (inactive).

For `C[C@H]1CN([C@@H](C)CO)C(=O)CCCn2cc(nn2)CO[C@@H]1CN(C)S(=O)(=O)c1ccc(-n2cccn2)cc1`, the activity change, negative = inhibition is -30.5% (inactive).

With `Cc1ccn(CC(=O)N2CCN3CCNC(=O)C3C2)n1` (centres undefined), the activity change, negative = inhibition was -2.78% (inactive).

In the case of `COc1cccc(-n2c(=O)c(C(=O)NC(C)c3ccccc3)c(O)c3cccnc32)c1` (centres undefined), the activity change, negative = inhibition was -12.7% (inactive).

On to `COC(=O)c1c(NCc2c(C)noc2C)c2cccc(Cl)c2[nH]c1=O`, for which the activity change, negative = inhibition was 7.07% (inactive).

Take `CC(C)CN1CCS(=O)(=O)[C@H]2CCN(S(=O)(=O)N(C)C)CC[C@@H]21`: the activity change, negative = inhibition was -5.98% (inactive).

With `Cc1nc(OCC(=O)Nc2cccc(Cl)c2)c2ccccc2n1`, the activity change, negative = inhibition was -0.194% (inactive).

With `O=C(NCc1ccccc1F)c1c(O)c2cccnc2n(-c2cccc(F)c2)c1=O`, the activity change, negative = inhibition is -102% (active).

Take `CC(Cc1ccco1)NC(=O)c1nc(Nc2ccccc2)c2ccccc2n1` (centres undefined): the activity change, negative = inhibition was -47% (inactive).

On to `O=S(=O)(c1ccc2c(c1)OCCO2)N1CCN(c2ccc(C(F)(F)F)cn2)CC1`, for which the activity change, negative = inhibition is -88% (active).

For `Cc1ccsc1C(=O)Nc1ccc(-c2nc(Cn3cccn3)c(C)o2)cc1`, the activity change, negative = inhibition was -12.6% (inactive).

Turning to `O[C@@H]1CNCC[C@H]1CNCc1cccc(Oc2cccc(C(F)(F)F)c2)c1`, the activity change, negative = inhibition was -100% (active).

`COc1ccc(OC)c(CNC(=O)Cn2ncc3c(N4CCCC4)ncnc32)c1`: the activity change, negative = inhibition is 7.89% (inactive).

With `Cc1ccc(S(=O)(=O)Nc2cncc(C(=O)NCC(C)C)c2)cc1`, the activity change, negative = inhibition was -16.9% (inactive).

For the molecule `CCn1nc(C)c(NC(=O)CN2CCC(Oc3ncccn3)CC2)c1C`, the activity change, negative = inhibition was -9.88% (inactive).

`COCCN1CC2(CCOCC2)c2cc(NC(=O)C3CCC3)ccc21`: the activity change, negative = inhibition is -48.6% (inactive).

`Cc1nc(-c2cccc(F)c2)sc1CCNC(=O)C12CC3CC(CC(C3)C1)C2`: the activity change, negative = inhibition was -46.4% (inactive).

Consider `CN(C)C(=O)[C@@]12CCCN(Cc3cccs3)C[C@@H]1CN(Cc1cnn(C)c1)C2`, for which the activity change, negative = inhibition is -0.124% (inactive).

For the molecule `O=C(CCc1nc(-c2ccccn2)no1)N1CCC(CCc2ccccc2F)CC1`, the activity change, negative = inhibition is 18.8% (inactive).

For `CN1CCN(c2ccc3nc(-c4c(N)c5c(F)cccc5[nH]c4=O)[nH]c3c2)CC1`, the activity change, negative = inhibition is -66.4% (inactive) and -77.3% (active).

Take `CC(=O)N1CCCCN2[C@H](CO)[C@H](c3ccc(-c4ccccc4)cc3)[C@@H]2C1`: the activity change, negative = inhibition is 12.2% (inactive).

For the molecule `CCC(C(=O)OC)N1CCOc2c(O)cc(-c3ccc(C)s3)cc2C1` (centres undefined), the activity change, negative = inhibition was -5% (inactive).

For `Cc1c(CN(C)C(=O)COc2cccnc2)[nH]c2ccccc12`, the activity change, negative = inhibition is 66.9% (inactive).

On to `c1ccc(C2CCCN2Cc2ccc3occc3c2)nc1` (centres undefined), for which the activity change, negative = inhibition was 2.99% (inactive).

For the molecule `Cc1ncc(CN2CCC(Oc3cccc(C(=O)NCc4ccccc4)c3)CC2)s1`, the activity change, negative = inhibition was -28.1% (inactive).

With `Cc1cccc(CNC(=O)c2nc(Nc3cccc(C)c3)c3ccccc3n2)c1`, the activity change, negative = inhibition was -89.5% (active).

In the case of `S=C(NCCCc1cnc[nH]1)NCCCN(Cc1ccc(Cl)c(Cl)c1)c1ccc(Br)cn1`, the activity change, negative = inhibition is -78.1% (active).

As for `Cc1[nH]c2ccccc2c1Sc1ccc(Cl)cc1`, the activity change, negative = inhibition is -55.7% (inactive).
